Source: PubChem (Broad Institute)
Pf Dd2 growth: blocks growth of Plasmodium falciparum Dd2 parasites | P. falciparum Dd2 growth, SYBR Green, 72 h; hits give low values | activity change, % at 10 µM | actives 2.3% (n = 94,000) | AID 1159554; in the data active = activity change below about -80%; inconclusive = no clear call, values can overlap the other calls
T cruzi growth-1: inhibitors of T. cruzi proliferation. T. cruzi beta-gal in NIH3T3, GalScreen luminescence, 90 h. inhibition, % at 8.34 µM. actives 5.9% (n = 77,000). AID 624255;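 active = mean inhibition above about 93%, with at least 55% of replicates each passing it, limit read from the data, passing the limit was not always enough; inconclusive = only one of those two conditions holds; inactive = neither condition holds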
C diff HTS: inhibitors of Clostridium difficile growth | growth activity, negative = inhibition, % at 16 µg/mL (by protocol) | AID 1259249 | Clostridium difficile clinical isolate growth, OD600, 24 h; hits give low values | actives 0.25% (n = 86,000);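 active = mean growth activity at or below -80% and every replicate also at or below -80%; inconclusive = mean at or below -80% but some replicate above -80%; inactive = mean growth activity above -80%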;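 also: 0% = DMSO wells and -100% = levofloxacin 16 µg/mL wells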
T cruzi growth-2: blocks T. cruzi growth in NIH3T3 host cells; T. cruzi beta-gal in NIH3T3, GalScreen luminescence, 90 h; actives 72% (n = 5,600); AID 651739; inhibition, % at 8.35 µM; shares compounds with T cruzi growth-1;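 active = mean replicate inhibition above about 95% and at least 55% of replicates individually reaching it, limit read from the data; inconclusive = only one of the two criteria is met; inactive = neither criterion is met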
T cruzi growth-3: blocks T. cruzi growth in NIH3T3 host cells; shares compounds with T cruzi growth-1; inhibition, % at 2.09 µM; actives 21% (n = 5,600); T. cruzi beta-gal in NIH3T3, GalScreen luminescence, 90 h;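 active = mean inhibition above about 95%, with at least 55% of replicates also reaching it, limit read from the data; inconclusive = meets just one of the two conditions; inactive = meets neither condition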;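 also: plate controls were neutral control median for no effect and positive control median for full effect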
NIH3T3 tox: cytotoxicity in mouse NIH/3T3 fibroblasts. shares compounds with T cruzi growth-1. NIH/3T3 viability, CellTiter-Glo ATP luminescence, 90 h. cytotoxicity (signal decrease), % at 8.35 µM. actives 14% (n = 5,600). AID 651742;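 active = mean signal decrease across replicates above about 35% based on untreated-well scatter, with enough replicates individually passing, limit read from the data; inconclusive = no rule stated though some were filed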;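 also: 0% = median of neutral control wells and 100% = median of positive control wells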
NIH3T3 tox 2: NIH/3T3 (mouse) viability loss. shares compounds with T cruzi growth-1. NIH/3T3 viability, CellTiter-Glo ATP luminescence, 90 h. inhibition, % at 24.9 µM. actives 56% (n = 5,600). AID 651744;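 active = mean loss of cell viability signal at or above a set limit, and enough replicates individually reaching it; inconclusive = meets only the mean limit or only the replicate share; inactive = meets neither condition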;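 also: 0% = median of neutral control wells and 100% = median of positive control wells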
Starred values were filed as active, the others as inactive; ? = inconclusive; . = not tested or not shown. Rows were chosen to be rich in hits. Some 6.7% of all compounds tested hit in one or more screens of this group.

SMILES | Pf Dd2 growth | T cruzi growth-1 | C diff HTS | T cruzi growth-2 | T cruzi growth-3 | NIH3T3 tox | NIH3T3 tox 2
O=C(c1cccc(F)c1)N1CCCCN2[C@H](CO)[C@H](c3ccc(-c4ccccc4)cc3)[C@H]2C1 | -29.7 | 103.5* | 14.9 | 108.7* | 21.8 | 5.0 | 87.7*
N#C[C@H]1[C@@H](c2ccc(-c3ccncc3)cc2)[C@@H](CO)N1C(=O)Cc1ccccc1 | -25.1 | ? | 7.4 | 103.5* | 8.3 | 29.1 | 43.7*
CO[C@@H](CN(C)C(=O)Nc1ccc(Cl)cc1)[C@@H](C)CN(Cc1ccccc1Cl)[C@@H](C)CO | -54.6 | 108.7* | . | 101.6* | 48.7 | 39.1* | 54.2*
Cc1ccccc1S(=O)(=O)N1CC[C@@H]2[C@H]1c1cc(-c3cccc(F)c3)ccc1N[C@@H]2CO | 21.9 | 107.3* | 0.8 | 99.8* | 47.8 | 28.1 | 105.6*
CCNC(=O)[C@H]1[C@H](CO)[C@H]2Cn3c(ccc(/C=C/c4ccccc4)c3=O)[C@@H]1N2C(=O)c1ccncc1 | 7.8 | 72.9 | -6.3 | . | . | . | .
N#C[C@H]1[C@H](c2ccc(C#Cc3cccc(F)c3)cc2)[C@@H](CO)N1C(=O)C1CC1 | -23.9 | 101.6* | -6.4 | 103.8* | 83.3 | 14.2 | 15.4
CCC(=O)N1CCC2(CC1)CN(C(=O)NC1CCCC1)[C@@H](CO)c1c2c2ccc(OC)cc2n1C | -21.7 | . | -8.5 | . | . | . | .
Cc1noc(C)c1NC(=O)Nc1cccc2c1O[C@@H](CN(C)CC1CCCCC1)[C@@H](C)CN([C@H](C)CO)C2=O | 4.7 | -3.3 | 2.2 | . | . | . | .
O=C(CC1CC1)N1[C@@H](CO)[C@@H](c2ccccc2)C12CN(Cc1cc(F)ccc1F)C2 | -29.9 | . | 13.7 | . | . | . | .
C[C@H](CO)N1C[C@H](C)[C@@H](CN(C)S(C)(=O)=O)Oc2ncc(C#Cc3ccccc3F)cc2C1=O | 6.9 | -7.9 | -4.6 | . | . | . | .
COc1cccc(-c2ccc([C@@H]3[C@H](CO)N(C(=O)C4CC4)C34CN(C(C)=O)C4)cc2)c1 | 2.3 | . | 0.1 | . | . | . | .
CCCC(=O)Nc1ccc2c(c1)OC[C@H](C)N(Cc1ccccc1)C[C@H](C)[C@H](OC)CN(C)C2=O | -7.4 | -34.8 | . | . | . | . | .
COc1ccc2c3c(n(C)c2c1)[C@H](CO)N(C(=O)c1ccncc1)CC31CCN(C)CC1 | 34.2 | . | 2.9 | . | . | . | .
CCS(=O)(=O)N1CC(=O)N2[C@H](CO)[C@@H](c3ccc(C#CCc4ccccc4)cc3)[C@H]2C1 | -54.8 | . | -1.9 | . | . | . | .
COc1cccc(NC(=O)N(C)C[C@@H]2Oc3cc(C#Cc4ccc(F)cc4)ccc3S(=O)(=O)N([C@@H](C)CO)C[C@H]2C)c1 | -44.1 | 104.7* | 6.9 | 108.7* | 104.7* | 48.2* | 29.5*
O=C(C[C@@H]1C[C@H]2c3cc(NS(=O)(=O)c4ccccc4)ccc3O[C@H]2[C@H](CO)O1)NCC(F)(F)F | 25.3 | -37.8 | -12.1 | . | . | . | .
C[C@H](CO)N1C[C@H](C)[C@H](CN(C)C)Oc2c(NC(=O)CCCCCC(=O)Nc3ccccc3N)cccc2C1=O | 21.7 | . | 4.7 | . | . | . | .
CN1CCN(C(=O)C[C@@H]2CC[C@H]3[C@@H](COC[C@@H](O)CN3C(=O)Nc3ccc(F)cc3)O2)CC1 | 8.2 | 32.5 | -6.3 | . | . | . | .
